# Reference: PubChem BioAssay (EPA / NIEHS)
# Calls of active or inactive are those of the source. How the source made its calls: active means hit-call score of the fitted dose curve at least 0.9, where 1 is the maximum; inactive means score below 0.9.
# Experiments:
# Conditions in all cases: mRNA level, 48 h; actives raise or lower the signal
# [1] = read-out: Peroxisomal acyl-coenzyme A oxidase 1 (ACOX1) gene, ACOX1 (gene 51); experiment: LTEA_HepaRG_ACOX1: Life Technologies and Expression Analysis (LTEA) Assay for Peroxisomal acyl-coenzyme A oxidase 1 (ACOX1) gene using HepaRG (AID 2283467)
# Outline: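 Differentiated human HepaRG cells were exposed in duplicate for 48 h in serum-free induction medium to eight half-log concentrations up to 100 uM in 0.5% DMSO. ACOX1 mRNA was then quantified by TaqMan qRT-PCR, normalized to ACTB, GAPDH and POLR2A.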
# [2] = read-out: Alkaline Phosphatase, Placental (ALPP) gene, ALPP (gene 250); experiment: LTEA_HepaRG_ALPP: Life Technologies and Expression Analysis (LTEA) Assay for Alkaline Phosphatase, Placental (ALPP) gene using HepaRG (AID 2283468)
# Outline: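 Differentiated human HepaRG cells were plated and cultured 48 h, then exposed in duplicate for 48 h in serum-free induction medium to eight half-log concentrations from 100 uM in 0.5% DMSO. ALPP mRNA was measured by TaqMan qRT-PCR, normalized to ACTB, GAPDH, POLR2A.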
# [3] = read-out: Bcl-2 (BAD) gene, BAD (gene 572); experiment: LTEA_HepaRG_BAD: Life Technologies and Expression Analysis (LTEA) Assay for Bcl-2 (BAD) gene using HepaRG (AID 2283469)
# Outline: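 Differentiated human HepaRG cells in serum-free induction medium were exposed in duplicate for 48 h to eight concentrations (top 100 uM, half-log steps, 0.5% DMSO). BAD mRNA was quantified by qRT-PCR normalised to ACTB, GAPDH and POLR2A, with bidirectional fitting versus DMSO.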
# [4] = read-out: Bcl-2 (BAX) gene, BAX (gene 581); experiment: LTEA_HepaRG_BAX: Life Technologies and Expression Analysis (LTEA) Assay for Bcl-2 (BAX) gene using HepaRG (AID 2283470)
# Outline: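 Differentiated human HepaRG cells, plated 48 h then switched to serum-free induction medium, were exposed 48 h to 8 half-log concentrations up to 100 uM in 0.5% DMSO; BAX mRNA measured by qRT-PCR, normalized to ACTB, GAPDH, POLR2A.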
# [5] = read-out: adenosine kinase (ADK) gene, ADK (gene 132); experiment: LTEA_HepaRG_ADK: Life Technologies and Expression Analysis (LTEA) Assay for adenosine kinase (ADK) gene using HepaRG (AID 2283471)
# Outline: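 ADK expression quantified by qRT-PCR, normalised to three housekeeping genes, after 48 h exposure of HepaRG cells to eight concentrations (top 100 uM, half-log steps, duplicate, 0.5% DMSO). Up- or down-regulation fitted relative to vehicle.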
# [6] = read-out: Alpha-fetoprotein (AFP) gene, AFP (gene 174); experiment: LTEA_HepaRG_AFP: Life Technologies and Expression Analysis (LTEA) Assay for Alpha-fetoprotein (AFP) gene using HepaRG (AID 2283472)
# Outline: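 Human HepaRG cells plated 48 h, then switched to serum-free induction medium and exposed in duplicate for 48 h to 8-point half-log series from 100 uM in 0.5% DMSO. AFP mRNA by qRT-PCR, normalized to ACTB, GAPDH, POLR2A; bidirectional fit versus DMSO.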
# [7] = read-out: BCL2L11 (gene 10018); experiment: LTEA_HepaRG_BCL2L11: Life Technologies and Expression Analysis (LTEA) Assay for Bcl-2 (BCL2L11) gene using HepaRG (AID 2283473)
# Outline: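 Differentiated human HepaRG cells in serum-free induction medium were exposed in duplicate for 48 h to eight concentrations (top 100 uM, half-log steps, 0.5% DMSO). BCL2L11 mRNA was quantified by TaqMan qRT-PCR, normalized to ACTB/GAPDH/POLR2A, bidirectional fit versus DMSO.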
# [8] = read-out: Apolipoprotein A-V (APOA5) gene, APOA5 (gene 116519); experiment: LTEA_HepaRG_APOA5: Life Technologies and Expression Analysis (LTEA) Assay for Apolipoprotein A-V (APOA5) gene using HepaRG (AID 2283474)
# Outline: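 Differentiated human HepaRG cells were exposed in duplicate for 48 h to eight half-log concentrations from 100 uM in 0.5% DMSO. APOA5 mRNA was quantified by TaqMan qRT-PCR, normalized to ACTB, GAPDH and POLR2A, and fitted bidirectionally against DMSO.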
# [9] = read-out: Apoptosis regulator Bcl-2 (Homo sapiens) (UniProt P10415); experiment: LTEA_HepaRG_BCL2: Life Technologies and Expression Analysis (LTEA) Assay for Bcl-2 gene using HepaRG (AID 2283475)
# Outline: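 Differentiated HepaRG cells in serum-free induction medium were exposed for 48 h to eight half-log concentrations up to 100 uM in 0.5% DMSO, in duplicate. BCL2 mRNA was quantified by TaqMan qRT-PCR normalised to ACTB, GAPDH and POLR2A, with bidirectional fitting versus DMSO.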
# [10] = read-out: Bcl-2 (BID) gene, BID (gene 637); experiment: LTEA_HepaRG_BID: Life Technologies and Expression Analysis (LTEA) Assay for Bcl-2 (BID) gene using HepaRG (AID 2283476)
# Outline: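 Differentiated HepaRG cells in serum-free induction medium were exposed in duplicate for 48 h to eight half-log concentrations up to 100 uM in 0.5% DMSO. BID mRNA was quantified by qRT-PCR, normalized to ACTB, GAPDH and POLR2A.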
# [11] = read-out: Caspase-3 (Homo sapiens) (UniProt P42574); experiment: LTEA_HepaRG_CASP3: Life Technologies and Expression Analysis (LTEA) Assay for cysteine-aspartic acid protease (CASP3) using HepaRG (AID 2283477)
# Outline: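 Differentiated human HepaRG cells in serum-free induction medium were exposed 48 h to 8-point half-log concentrations from 100 uM (0.5% DMSO vehicle). CASP3 mRNA was measured by qRT-PCR, normalised to ACTB, GAPDH and POLR2A, with bidirectional fitting against DMSO.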
# [12] = read-out: Cytochrome P450 (CYP24A1), CYP24A1 (gene 1591); experiment: LTEA_HepaRG_CYP24A1: Life Technologies and Expression Analysis (LTEA) Assay for Cytochrome P450 (CYP24A1) using HepaRG (AID 2283478)
# Outline: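 Differentiated HepaRG cells, pre-cultured 48 h, were exposed in duplicate for 48 h in serum-free induction medium to 8 half-log concentrations (top 100 uM, 0.5% DMSO). CYP24A1 mRNA was quantified by TaqMan qRT-PCR, normalized to ACTB/GAPDH/POLR2A, fitted bidirectionally versus DMSO.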
# [13] = read-out: Cytochrome P450 (CYP1A2), CYP1A2 (gene 1544); experiment: LTEA_HepaRG_CYP1A2: Life Technologies and Expression Analysis (LTEA) Assay for Cytochrome P450 (CYP1A2) using HepaRG (AID 2283479)
# Outline: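 Differentiated human HepaRG cells in serum-free induction medium were exposed in duplicate for 48 h to 8-point half-log concentrations up to 100 uM in 0.5% DMSO. CYP1A2 mRNA measured by qRT-PCR, normalized to ACTB, GAPDH, POLR2A; bidirectional fit vs DMSO.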
# [14] = read-out: cysteine-aspartic acid protease (CASP8), CASP8 (gene 841); experiment: LTEA_HepaRG_CASP8: Life Technologies and Expression Analysis (LTEA) Assay for cysteine-aspartic acid protease (CASP8) using HepaRG (AID 2283480)
# Outline: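 Differentiated human HepaRG cells, plated 48 h then switched to serum-free induction medium, were exposed in duplicate for 48 h to 8 half-log concentrations up to 100 uM in 0.5% DMSO. CASP8 mRNA was quantified by qRT-PCR, normalized to ACTB/GAPDH/POLR2A.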
# [15] = read-out: Cytochrome P450 (CYP2B6), CYP2B6 (gene 1555); experiment: LTEA_HepaRG_CYP2B6: Life Technologies and Expression Analysis (LTEA) Assay for Cytochrome P450 (CYP2B6) using HepaRG (AID 2283481)
# Outline: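 Differentiated HepaRG cells, serum-free induction medium, exposed 48 h in duplicate to 8-point half-log concentrations from 100 uM in 0.5% DMSO. CYP2B6 mRNA by qRT-PCR, normalized to ACTB, GAPDH, POLR2A; bidirectional fit versus DMSO.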
# [16] = read-out: Cytochrome P450 2C19 (Homo sapiens) (UniProt P33261); experiment: LTEA_HepaRG_CYP2C19: Life Technologies and Expression Analysis (LTEA) Assay for CYP2C19 using HepaRG (AID 2283482)
# Outline: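 Differentiated human HepaRG cells were exposed for 48 h in serum-free induction medium to 8 concentrations (top 100 uM, half-log steps, 0.5% DMSO). CYP2C19 mRNA was measured by qRT-PCR, normalized to ACTB/GAPDH/POLR2A, and fitted bidirectionally against DMSO.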
# [17] = read-out: CYP2C8 (gene 1558); experiment: LTEA_HepaRG_CYP2C8: Life Technologies and Expression Analysis (LTEA) Assay for CYP2C8 using HepaRG (AID 2283483)
# Outline: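 Differentiated human HepaRG cells were exposed for 48 h in serum-free induction medium to eight half-log concentrations up to 100 uM in 0.5% DMSO, in duplicate. CYP2C8 mRNA was measured by TaqMan qRT-PCR, normalized to ACTB, GAPDH and POLR2A, and fitted bidirectionally against DMSO.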
# [18] = read-out: CYP2C9 (gene 1559); experiment: LTEA_HepaRG_CYP2C9: Life Technologies and Expression Analysis (LTEA) Assay for CYP2C9 using HepaRG (AID 2283484)
# Outline: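 Differentiated human HepaRG cells were exposed 48 h in serum-free induction medium to eight half-log concentrations up to 100 uM in 0.5% DMSO. CYP2C9 mRNA was measured by qRT-PCR, normalized to ACTB, GAPDH and POLR2A, and fitted bidirectionally against DMSO.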
# [19] = read-out: CYP2E1 (gene 1571); experiment: LTEA_HepaRG_CYP2E1: Life Technologies and Expression Analysis (LTEA) Assay for CYP2E1 using HepaRG (AID 2283485)
# Outline: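 HepaRG cells in serum-free induction medium exposed 48 h to test chemicals, 8 half-log concentrations up to 100 uM in 0.5% DMSO, duplicate. CYP2E1 mRNA by qRT-PCR, normalized to ACTB, GAPDH, POLR2A; bidirectional fit versus DMSO.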
# Cytochrome P450 2C19 (Homo sapiens), sequence (P33261 whole entry, looked up): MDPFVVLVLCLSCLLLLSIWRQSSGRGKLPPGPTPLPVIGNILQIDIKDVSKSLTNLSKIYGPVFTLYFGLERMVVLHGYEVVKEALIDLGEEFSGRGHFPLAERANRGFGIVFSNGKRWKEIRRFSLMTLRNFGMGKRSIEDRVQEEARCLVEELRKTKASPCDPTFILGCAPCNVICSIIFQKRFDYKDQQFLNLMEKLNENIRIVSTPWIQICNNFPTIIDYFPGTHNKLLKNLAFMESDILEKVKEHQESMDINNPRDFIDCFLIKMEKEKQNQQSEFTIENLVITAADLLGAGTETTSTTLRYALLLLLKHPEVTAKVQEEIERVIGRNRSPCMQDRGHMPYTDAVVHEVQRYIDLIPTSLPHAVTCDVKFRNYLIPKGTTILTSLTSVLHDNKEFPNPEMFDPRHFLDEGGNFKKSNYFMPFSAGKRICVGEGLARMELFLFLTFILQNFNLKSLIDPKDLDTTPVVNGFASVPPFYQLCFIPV
# Caspase-3 (Homo sapiens), sequence (P42574 whole entry, looked up): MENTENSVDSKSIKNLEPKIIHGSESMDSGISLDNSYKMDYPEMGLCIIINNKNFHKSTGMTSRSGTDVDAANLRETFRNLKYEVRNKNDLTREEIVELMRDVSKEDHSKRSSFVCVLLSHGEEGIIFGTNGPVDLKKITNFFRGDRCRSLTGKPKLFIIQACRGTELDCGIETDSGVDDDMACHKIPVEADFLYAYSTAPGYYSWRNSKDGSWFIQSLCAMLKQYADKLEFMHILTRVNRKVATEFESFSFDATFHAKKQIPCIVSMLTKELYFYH
# Apoptosis regulator Bcl-2 (Homo sapiens), sequence (P10415 whole entry, looked up): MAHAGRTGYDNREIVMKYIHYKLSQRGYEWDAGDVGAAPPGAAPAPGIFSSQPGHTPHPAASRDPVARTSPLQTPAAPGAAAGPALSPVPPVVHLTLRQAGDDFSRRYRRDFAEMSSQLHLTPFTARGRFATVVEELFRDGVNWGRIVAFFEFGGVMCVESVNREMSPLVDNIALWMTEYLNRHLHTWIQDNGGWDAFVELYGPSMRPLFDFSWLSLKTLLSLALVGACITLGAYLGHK
structure (smiles),measurement,setting,value
CCCCOC(=O)c1ccc(O)cc1,outcome,[1],inactive
same,outcome,[2],inactive
same,outcome,[3],inactive
same,outcome,[4],inactive
same,outcome,[5],inactive
same,outcome,[6],inactive
same,outcome,[7],inactive
same,outcome,[8],inactive
same,outcome,[9],inactive
same,outcome,[10],inactive
same,outcome,[11],inactive
same,outcome,[12],inactive
same,outcome,[13],inactive
same,outcome,[14],inactive
same,outcome,[15],inactive
same,outcome,[16],inactive
same,outcome,[17],inactive
same,outcome,[18],inactive
same,outcome,[19],inactive
OCCO,outcome,[1],inactive
same,outcome,[3],inactive
same,outcome,[4],inactive
same,outcome,[5],inactive
same,outcome,[6],inactive
same,outcome,[7],inactive
same,outcome,[8],inactive
same,outcome,[9],inactive
same,outcome,[10],inactive
same,AC50,[11],9.97 µM (active)
same,outcome,[12],inactive
same,outcome,[13],inactive
same,outcome,[14],inactive
same,outcome,[15],inactive
same,outcome,[16],inactive
same,outcome,[17],inactive
same,outcome,[18],inactive
same,outcome,[19],inactive
c1ccc2n[nH]nc2c1,outcome,[1],inactive
same,outcome,[2],inactive
same,outcome,[3],inactive
same,outcome,[4],inactive
same,outcome,[5],inactive
same,outcome,[6],inactive
same,outcome,[7],inactive
same,outcome,[8],inactive
same,outcome,[9],inactive
same,outcome,[10],inactive
same,outcome,[11],inactive
same,outcome,[12],inactive
same,outcome,[13],inactive
same,outcome,[14],inactive
same,outcome,[15],inactive
same,outcome,[16],inactive
same,outcome,[17],inactive
same,outcome,[18],inactive
same,outcome,[19],inactive
CN1C(=O)CC[C@H]1c1cccnc1,outcome,[1],inactive
same,outcome,[3],inactive
same,outcome,[4],inactive
same,outcome,[5],inactive
same,outcome,[6],inactive
same,outcome,[7],inactive
same,outcome,[8],inactive
same,outcome,[9],inactive
same,outcome,[10],inactive
same,outcome,[11],inactive
same,outcome,[12],inactive
same,AC50,[13],91.4 µM (active)
same,outcome,[14],inactive
same,outcome,[15],inactive
same,outcome,[16],inactive
same,outcome,[17],inactive
same,outcome,[18],inactive
same,outcome,[19],inactive
CN(C)C(=O)C1(N2CCCCC2)CCN(CC[C@@]2(c3ccc(Cl)c(Cl)c3)CN(C(=O)c3ccccc3)CCO2)CC1,AC50,[1],88.1 µM (active)
same,AC50,[2],14.9 µM (active)
same,outcome,[3],inactive
same,AC50,[4],27.1 µM (active)
same,outcome,[5],inactive
same,outcome,[6],inactive
same,AC50,[7],86.8 µM (active)
same,outcome,[8],inactive
same,AC50,[9],22.6 µM (active)
same,outcome,[10],inactive
same,outcome,[11],inactive
same,outcome,[12],inactive
same,AC50,[13],24.2 µM (active)
same,outcome,[14],inactive
same,AC50,[15],27.8 µM (active)
same,AC50,[16],23.9 µM (active)
same,AC50,[17],28 µM (active)
same,AC50,[18],21.9 µM (active)
same,AC50,[19],8.56 µM (active)
CCN(Cc1cccnc1)C(=O)c1cccc(Cl)c1[C@]1(C)C(=O)N(Cc2ccc(OC)cc2OC)c2ccc(Cl)cc21,AC50,[1],18.2 µM (active)
same,outcome,[3],inactive
same,AC50,[4],24.7 µM (active)
same,outcome,[5],inactive
same,AC50,[6],19.4 µM (active)
same,outcome,[7],inactive
same,AC50,[8],11.4 µM (active)
same,AC50,[9],11.4 µM (active)
same,outcome,[10],inactive
same,outcome,[11],inactive
same,outcome,[12],inactive
same,AC50,[13],22.2 µM (active)
same,AC50,[14],12.5 µM (active)
same,AC50,[15],25.8 µM (active)
same,AC50,[16],26.1 µM (active)
same,AC50,[17],25.8 µM (active)
same,AC50,[18],26.2 µM (active)
same,AC50,[19],16.1 µM (active)
CC/C(=C(/CC)c1ccc(O)cc1)c1ccc(O)cc1,AC50,[1],93.1 µM (active)
same,outcome,[3],inactive
same,outcome,[4],inactive
same,AC50,[5],94.1 µM (active)
same,outcome,[6],inactive
same,AC50,[7],88.8 µM (active)
same,AC50,[8],50 µM (active)
same,outcome,[9],inactive
same,outcome,[10],inactive
same,AC50,[11],93 µM (active)
same,outcome,[12],inactive
same,AC50,[14],93.2 µM (active)
same,AC50,[15],82.4 µM (active)
same,outcome,[17],inactive
same,AC50,[19],82.1 µM (active)
